Only a selection was taken, and hits are over-represented in it overall.
Pf Dd2 inh – blocks in vitro growth of P. falciparum Dd2; AID 1347417; Potency, µM (highest dose often 28.9 µM), without a hit: at the top dose activity, negative = inhibition, hits mostly inhibitors; P. falciparum Dd2 growth, SYBR Green, 72 h; 4.3% of 120,000 active; active means well fitted inhibition curve with a large enough effect;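 further: plate controls were DMSO vehicle for no effect and reference drug for full effect; nearly all actives have a fitted effect of over 65% in size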
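Readout: SYBR Green fluorescence, 485 nm excitation, 535 nm emission, after ~16 h lysis at 37C. Before that, Dd2-infected red cells (2.5% hematocrit) grew 72 h with compound, 29 uM top final concentration.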
* hit, by the source's call; i = inactive; [ ] = remark or other dose. Potency means the concentration at half of the fitted maximal effect.

SMILES	Pf Dd2 inh
CCOc1ccccc1NC(=O)CN(CCc1ccccc1)S(=O)(=O)c1ccc(C)cc1	11µM*
Cc1cnc(C(=O)N2CCC(C(=O)N3CCCCCCNC(=O)CC3)CC2)cn1	37%
O[C@]12CCNC[C@H]1CN(Cc1cccc(-c3ccccc3)c1)CC2	8.9µM*
CC(C)CNC(=O)N1CCC(N2C(=O)C(OCC3CC3)C23CCCCC3)CC1 (configuration not stated)	-13%
COCCc1noc(-c2nc(-c3ccccc3F)no2)n1	-18%
CN(C)CCNC(=O)c1nc(-c2ccccc2)cc2[nH]ccc12	i
O=C(c1ccc2c(c1)N(Cc1cccc(F)c1)C(=O)c1ccccc1S2)N1CCOCC1	-17%
O=C([C@H]1C[C@@H](F)CN1S(=O)(=O)c1ccc(Cl)cc1)N1CCOCC1	6%
O=C1CC2(CCN(CC3CC3)CC2)Oc2ccccc21	i
Cc1nc(N2CCCC2)ncc1C(=O)Nc1ccc(OC(F)(F)F)cc1	i
c1ccc([C@@H]2CN(Cc3cccnc3)C[C@H]2COc2ccncc2)nc1	-6%
CN1CCC(OC2CCN(C(=O)c3cccc(Br)c3)CC2)CC1	i
CNC(=O)CCn1ncc2cc(OC3CCc4cccc(-c5ccncc5)c43)ccc21 (configuration not stated)	-10%[44.1 µM]
COc1ccc(C(=O)c2sc(Nc3ccccc3)nc2N)cc1	8.9µM*
O=C1CC(c2c(F)cccc2Cl)c2c(ccc3ccccc23)N1 (configuration not stated)	i
Cn1cc(CN(C(=O)Nc2ccccc2)C2CCCCC2)c2ccccc21	3.2µM*
Cc1ccc(-c2ccccc2CN)cc1Cl	11µM*
Cc1ccc(-c2nc(S(=O)(=O)c3ccc(C)cc3)c(N3CCN(c4ccccc4)CC3)o2)cc1	25%
COc1ccc(NC(=O)Cn2nc3n(c2=O)CCCCC3)cc1	34%
CCNC(=O)Nc1ccc2c(c1)CN(Cc1ccccc1OC)C(=O)C(C)O2 (configuration not stated)	i
O=C(NCc1ccccc1)c1cn(C2CN(C(=O)Nc3ccc4c(c3)OCCO4)C2)nn1	i
Cc1ccc2c(c1)nc1n2[C@@H](CNC(=O)c2cccnc2)COC1	0%[44.1 µM]
Cc1cccn2c(=O)c3cc(C#N)c(=O)n(-c4nnc(SCc5ccc(Cl)cc5)s4)c3nc12	8.9µM*
Cc1nn(CCC#N)c(C)c1[C@@H]1C=C[C@@H](NS(=O)(=O)c2cccs2)C1	-18%[44.1 µM]
COc1ncccc1-c1cc(-c2ccc(=O)[nH]c2)c2cncn2c1	i
SMILES	Pf Dd2 inh
O=C(Cc1ccc(Cl)cc1)NC1CCN(c2cc(-c3ccc(F)cc3)[nH]n2)CC1	i
CN(C)c1nc(-c2ccccc2)nc2c1CCN(C(=O)C1CCOC1)C2 (configuration not stated)	-16%
CCOC(=O)C1=CN(CC(=O)Nc2ccccc2Cl)S(=O)(=O)N=C1C	91%
CN1CC2(CCCN(Cc3cc(F)ccc3-n3cccn3)C2)OC1=O (configuration not stated)	-7%
O=C(NCCn1cnc2ccccc21)C1CC(=O)N(c2n[nH]c3ccccc23)C1 (configuration not stated)	-6%
COc1ccc2[nH]c(C(=O)N3CCC4(CC3)CC(O)CCO4)cc2c1 (configuration not stated)	11µM*
COc1ccc2nc([C@H]3CCN(C4CCCCC4)C3)[nH]c2c1	-6%[44.1 µM]
CCCCc1nc2cc(C(=O)N(C)Cc3ccc4nonc4c3)ccc2o1	i
CCN(Cc1ccncc1)C(=O)c1cc(-c2cnc(C)nc2)nc2c(C)cccc12	-21%
CC[C@@H]1[C@@H](NC(=O)C2(c3ccc(S(C)(=O)=O)cc3)CCC2)[C@@H]2CCO[C@H]12	8.9µM*
O=C(Cn1ccn2nc(-c3ccc(F)cc3)c(CO)c2c1=O)Nc1cccc(C(F)(F)F)c1	-2%
COc1ccc(S(=O)(=O)N2CCN(C(=O)c3csc(C)n3)CC2)cc1	-16%
Cc1nc(N2CCC(NC(=O)c3cccs3)CC2)cc(C(F)(F)F)n1	5µM*
Cc1ccc(CN2CCc3nc(N(C)Cc4cccnc4)[nH]c(=O)c3CC2)o1	i[5.79 µM]
COCCNC(=O)c1ccc2c(c1)N(C)C(CC(=O)Nc1ccc(N)nc1)CO2 (configuration not stated)	-17%
CC1=C[C@@H](CNC(=O)C2CC2)[C@H](C(C)C)C[C@H]1Cc1nc2ncccc2[nH]1	-6%[44.1 µM]
CC(=O)NC1(C)CCN(Cc2cccc(-c3ccc(N4CCOCC4)cc3)c2)C1 (configuration not stated)	-3%[44.1 µM]
Cc1ccc(CN2C(=O)C(O)(c3c(C)[nH]c4ccccc34)c3ccccc32)cc1 (configuration not stated)	-14%
COc1ccc(-c2nc(C(C)C)nc3c2CCN(C(=O)c2ccccc2)CC3)cc1	-17%
Cc1noc(C)c1CC(=O)N(C)C1CCc2nn(CC3CC3)c(=O)n2CC1 (configuration not stated)	23%
C[C@@H]1CN(Cc2noc(C3CCCC3)n2)CC[C@@]1(O)C1CCC1	-24%
CC(C)C[C@@H]1N[C@H](C(=O)N2CCCC2)Cc2c[nH]c3cccc1c23	-18%[44.1 µM]
CN1C(=O)C2(CCN(C(=O)Cc3ccccc3Cl)C2)c2ccccc21 (configuration not stated)	3.2µM*
O=C(Nc1cccc(C(F)(F)F)c1)c1ccc2snnc2c1	51%
COc1ccc(N2CCN(CC(O)COc3ccccc3C(C)(C)C)CC2)cc1 (configuration not stated)	10%
SMILES	Pf Dd2 inh
Cc1ccc(C2Cn3nnc(-c4nc(-c5ccc(C(F)(F)F)cc5)no4)c3CO2)c(C)c1 (configuration not stated)	4%
O=C1CCCCC(CNC(=O)c2ccccc2)N1 (configuration not stated)	43%
CN1C[C@H](O)C[C@H]1c1nnc2n1CCN(C(=O)CC1CCCC1)CC2	12%
Cc1ccc(S(=O)(=O)c2nc(-c3ccco3)oc2SCC(C)C)cc1	7%
Cc1nc2n(c1C(=O)NCCOc1ccccc1)CCC(Nc1ccc(F)cc1)C2 (configuration not stated)	i
CC(C)NC(=O)Nc1ccc([C@H]2OCC(=O)N[C@@H]2CO)cc1	i
CCn1cc(S(=O)(=O)N2CCCC(c3nc(-c4ccccc4)no3)CCNC(=O)CC2)cn1 (configuration not stated)	-19%
Cc1nn(-c2ccccn2)c(C)c1[C@@H]1C=C[C@@H](NC(=O)CCCC(=O)O)C1	22%[44.1 µM]
COCCCNC(=O)C1CCN(c2nn3cc(-c4ccc(F)cc4)nc3s2)CC1	-4%
COC(=O)Cc1c(C)c2ccc3c(c2oc1=O)CN(Cc1ccc(Cl)cc1)CO3	7.1µM*
O=C(CCc1ccccc1)N(Cc1cccnc1)c1nc2c(F)cc(F)cc2s1	10µM*
COc1ccc(OC)c(CCNC(=O)c2cnn(-c3ccc(C)cc3C)c2C2CCN(C(=O)OC(C)(C)C)CC2)c1	-12%
CC(=O)NC[C@H]1O[C@H](Cc2cc(CN3CCN(c4ccccc4)CC3)on2)CC[C@@H]1O	20%[44.1 µM]
COc1ccc(C2Cn3nnc(C(=O)N4CCC(C(=O)NC5CCCCCCC5)CC4)c3CO2)cc1 (configuration not stated)	-17%

Screening data: PubChem, National Center for Advancing Translational Sciences (NCATS)
